Values joined by “and” are separate entries in the source; they are usually repeats but may differ in a detail not shown here. Identical values can stand only once. Hit rate of the full screen: of about 5,500 compounds, about 2,000 (36%) were called active. Roughly 18% stayed inconclusive and do not appear here. No stated cut-off is given here; in the data, active means normalized growth mostly below about 0.91 (no sharp cut-off); inconclusive means no clear call, values can overlap the other calls; inactive means mostly above about 0.92. The list shows a part of the results.
Test: chemical genetic growth profiling, strain panel (AID 1159580);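 further: tested at 20 µM; growth read once vehicle control cultures reached saturation at 30 °C; 1 = growth at the plate median or of vehicle wells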
Settings: S. cerevisiae deletion strains, growth OD

Measured: normalized growth

CCNc1nc(Cl)nc(NC(C)C)n1
inactive: locus YAL013W, strain DEP1, stronger effect = lower value 1.01 | locus YAL021C, strain ccr4, stronger effect = lower value 0.995 | locus YAL026C, strain drs2, stronger effect = lower value 1.01 | locus YAL030W, strain snc1, stronger effect = lower value 0.999 | locus YBL061C, strain skt5, stronger effect = lower value 1.01 | locus YBR009C, strain hhf1, stronger effect = lower value 0.99 | locus YBR021W, strain FUR4, stronger effect = lower value 1.02 | locus YBR023C, strain chs3, stronger effect = lower value 0.998 | locus YBR171W, strain sec66, stronger effect = lower value 0.995 | locus YBR229C, strain ROT2, stronger effect = lower value 1.01 | locus YBR231C, strain swc5, stronger effect = lower value 1.01 | locus YBR279W, strain paf1, stronger effect = lower value 0.998 | locus YCL011C, strain gbp2, stronger effect = lower value 0.993 | locus YCL016C, strain dcc1, stronger effect = lower value 0.995 | locus YCL029C, strain bik1, stronger effect = lower value 1.02 | locus YCL061C, strain MRC1, stronger effect = lower value 0.99 | locus YCL069W, strain vba3, stronger effect = lower value 0.997 | locus YCR088W, strain abp1, stronger effect = lower value 1 | locus YDL005C, strain med2, stronger effect = lower value 0.999 | locus YDL035C, strain GPR1, stronger effect = lower value 1.01 | locus YDL040C, strain nat1, stronger effect = lower value 1 | locus YDL074C, strain BRE1, stronger effect = lower value 1.01 | locus YDL101C, strain DUN1, stronger effect = lower value 1.03 | locus YDL134C, strain PPH21, stronger effect = lower value 1.02 | locus YDL185W, strain tfp1, stronger effect = lower value 1.02 | locus YDL192W, strain arf1, stronger effect = lower value 1.02 | locus YDR001C, strain nth1, stronger effect = lower value 0.992 | locus YDR069C, strain doa4, stronger effect = lower value 1.01 | locus YDR101C, strain arx1, stronger effect = lower value 1.02 | locus YDR137W, strain rgp1, stronger effect = lower value 0.999 | locus YDR150W, strain NUM1, stronger effect = lower value 1.02 | locus YDR159W, strain sac3, stronger effect = lower value 1.01 | locus YDR162C, strain NBP2, stronger effect = lower value 1.04 | locus YDR195W, strain ref2 0.987 | locus YDR297W, strain sur2, stronger effect = lower value 1 | locus YDR318W, strain mcm21, stronger effect = lower value 1.03 | locus YDR334W, strain swr1, stronger effect = lower value 0.999 | locus YDR335W, strain msn5, stronger effect = lower value 1.01 | locus YDR388W, stronger effect = lower value 1.01 | locus YDR392W, strain spt3, stronger effect = lower value 1.01 | locus YDR502C, strain sam2, stronger effect = lower value 1.02 | locus YEL003W, strain gim4, stronger effect = lower value 0.994 | locus YEL037C, strain rad23, stronger effect = lower value 1.01 | locus YEL061C, strain CIN8 (second series), stronger effect = lower value 1.01 | locus YEL061C, strain CIN8, stronger effect = lower value 1.01 | locus YER015W, strain faa2, stronger effect = lower value 1 | locus YER016W, strain bim1, stronger effect = lower value 0.997 | locus YER110C, stronger effect = lower value 1.02 | locus YER111C, strain swi4, stronger effect = lower value 1 | locus YER155C, strain BEM2 (second series), stronger effect = lower value 0.993 | locus YER155C, strain BEM2, stronger effect = lower value 1 | locus YER167W, strain BCK2, stronger effect = lower value 1.02 | locus YFR010W, strain ubp6, stronger effect = lower value 1.01 | locus YGL078C, strain dbp3, stronger effect = lower value 1.02 | locus YGL086W, strain mad1, stronger effect = lower value 1.01 | locus YGL167C, strain pmr1, stronger effect = lower value 0.994 | locus YGL173C, strain kem1, stronger effect = lower value 1.01 | locus YGL227W, strain vid30, stronger effect = lower value 0.999 | locus YGL240W, strain doc1, stronger effect = lower value 0.98 | locus YGL248W, strain PDE1, stronger effect = lower value 1.01 | locus YGL253W, strain hxk2, stronger effect = lower value 1 | locus YGR078C, strain PAC10, stronger effect = lower value 1.02 | locus YGR135W, strain pre9, stronger effect = lower value 1.01 | locus YGR229C, strain SMI1, stronger effect = lower value 1.02 | locus YGR252W, strain gcn5, stronger effect = lower value 1 | locus YHR013C, strain ard1, stronger effect = lower value 1.01 | locus YHR027C, strain rpn1, stronger effect = lower value 1 | locus YHR030C, strain SLT2, stronger effect = lower value 1.03 and 0.992 | locus YHR079C, strain IRE1 (second series), stronger effect = lower value 1.02 | locus YHR079C, strain IRE1, stronger effect = lower value 0.99 | locus YHR094C, strain hxt1, stronger effect = lower value 1.02 | locus YHR129C, strain ARP1, stronger effect = lower value 1.01 | locus YHR142W, strain chs7, stronger effect = lower value 0.972 | locus YHR200W, strain rpn10, stronger effect = lower value 1.02 | locus YIL066C, strain RNR3, stronger effect = lower value 0.944 | locus YIL073C, strain SPO22, stronger effect = lower value 1.04 | locus YIL125W, strain kgd1, stronger effect = lower value 1.02 | locus YIR030C, strain dcg1, stronger effect = lower value 1.03 | locus YJL092W, strain hpr5, stronger effect = lower value 0.998 | locus YJL095W, strain BCK1 (second series), stronger effect = lower value 1 | locus YJL095W, strain BCK1, stronger effect = lower value 1 and 0.985 | locus YJL115W, strain asf1, stronger effect = lower value 1.01 | locus YJL129C, strain trk1, stronger effect = lower value 0.982 | locus YJL134W, strain LCB3, stronger effect = lower value 1.03 | locus YJL154C, strain vps35, stronger effect = lower value 0.996 | locus YJL164C, strain tpk1, stronger effect = lower value 0.998 | locus YJL166W, strain qcr8, stronger effect = lower value 0.993 | locus YJL168C, strain set2, stronger effect = lower value 1.02 | locus YJL187C, strain SWE1 (second series), stronger effect = lower value 1.02 | locus YJR043C, strain POL32, stronger effect = lower value 1.02 | locus YJR066W, strain TOR1, stronger effect = lower value 0.959

From PubChem BioAssay AID1159580 (chemical genetic matrix, 2015)
